The text below walks through data of PubChem BioAssay (EPA / NIEHS).

A word on the AC50: it is the midpoint of the concentration-response curve, whichever way the signal moves.

A short description of assay [1]: STM_H9_CystineISnorm_perc: Stemina devTOX quickPredict H9 human embryonic stem cell (hESC)-based Assay for Cystine (CYSS) Metabolite Biomarker, Normalized (AID 2283713; active = hit-call score of the fitted dose curve at least 0.9, where 1 is the maximum; inactive = score below 0.9). The procedure, abridged: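 Undifferentiated H9 hESCs exposed 72 h, compound and media replaced every 24 h; final 24-h media analysed by UPLC-HRMS. Cystine normalized to C13 spike-in standard and median 0.1% DMSO control.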

Assay [2] addresses Retinoic acid receptor alpha (Homo sapiens) (UniProt P10276). The assay can be described thus: NVS_NR_hRARa_Agonist: NovaScreen (NVS) Nuclear Receptor Binding Assay for human Retinoic Acid Alpha Receptor Agonism (RAR) (AID 2283361). Summed up: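 Cell-free TR-FRET binding read-out with extracted human RARα protein, read 2 h after compound addition. Gain of signal scored against DMSO baseline. Primary screen at a single 25 uM in duplicate; actives then retested in concentration series.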

For assay [3], the target named is human CYP1A2, CYP1A2 (gene 1544) (UniProt P05177). The assay can be described thus: NVS_ADME_hCYP1A2: NovaScreen (NVS) CYP450-related Enzyme Activity (ADME) Assay for human CYP1A2 (AID 2283102). The procedure, abridged:
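Inhibition scored as decrease in fluorescent product versus acetonitrile negative control. Enzyme: insect-cell recombinant human CYP1A2, substrate-specific, cell-free. Reading at 0.5 h; 10 uM duplicate initial screen with positive and negative controls on every plate.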

For assay [4], the target named is human Aurora Kinase A - serine/threonine-protein Kinase 6 (AurA), AURKA (gene 6790) (UniProt O14965). The assay can be described thus: NVS_ENZ_hAurA: NovaScreen (NVS) Enzymatic Assay for human Aurora Kinase A - serine/threonine-protein Kinase 6 (AurA) (AID 2283142). The procedure, abridged:
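Cell-free enzymatic assay with human Aurora A, 1 hour after dosing. Fluorescent substrate turnover detected after electrophoretic mobility shift separation of substrate and product. Screened at 25 uM, actives retested in concentration-response up to 50 uM.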

The target in assay [5] is human Ephrin type-A Receptor 2 (EphA2), EPHA2 (gene 1969) (UniProt P29317). The assay can be described thus: NVS_ENZ_hEphA2: NovaScreen (NVS) Enzymatic Assay for human Ephrin type-A Receptor 2 (EphA2) (AID 2283155). Summed up:
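Cell-free recombinant EphA2 kinase with specific substrate, 1 h, fluorescence with electrophoretic mobility-shift separation of substrate and product. Primary screen at 25 uM in duplicate; hits retested in singleton concentration-response up to 50 uM, referenced to DMSO.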

Assay [6] addresses human c-Jun N-terminal Kinases (JNK2), MAPK9 (gene 5601) (UniProt P45984). Put plainly: NVS_ENZ_hJNK2: NovaScreen (NVS) Enzymatic Assay for human c-Jun N-terminal Kinases (JNK2) (AID 2283171). Summed up: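 Cell-free recombinant human JNK2 activity assay; fluorescent substrate and product separated by electrophoretic mobility shift, read 1 h after dosing. Primary duplicate screen at 25 uM; actives run in concentration-response up to 50 uM, relative to DMSO.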

Assay [7] has as its target Mitogen-activated protein kinase 3 (Homo sapiens) (UniProt P27361). Put plainly: NVS_ENZ_hMAPK3: NovaScreen (NVS) Enzymatic Assay for human Mitogen-Activated Protein Kinase 3 (MAPK 3) (AID 2283177). Summed up: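 Cell-free enzymatic assay with recombinant protein and specific substrate; fluorescence and electrophoretic mobility shift read-out 1 h after dosing. Primary screen duplicate at 25 uM; actives then run in concentration-response up to 50 uM, loss of signal versus DMSO.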

Assay [8] deals with human MET Proto-Oncogene, Receptor Tyrosine Kinase (MET), MET (gene 4233) (UniProt P08581). Put plainly: NVS_ENZ_hMet: NovaScreen (NVS) Enzymatic Assay for human MET Proto-Oncogene, Receptor Tyrosine Kinase (MET) (AID 2283180). Summed up:
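Cell-free MET kinase assay using recombinant protein and fluorescent substrate, with mobility-shift separation; read 1 h after dosing. Primary duplicate at 25 uM; actives in singleton concentration-response to 50 uM maximum. Signal loss versus DMSO.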

The target of assay [9] is human Mitogen- and Stress-activated Protein Kinase-1 (Msk1), RPS6KA5 (gene 9252) (UniProt O75582). Put plainly: NVS_ENZ_hMsk1: NovaScreen (NVS) Enzymatic Assay for human Mitogen- and Stress-activated Protein Kinase-1 (Msk1) (AID 2283187). The procedure, abridged:
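Recombinant kinase with fluorescent substrate; product separated by electrophoretic mobility shift, read 1 h after dosing. Screened in duplicate at 25 uM; hits (e.g. ≥30% inhibition) tested in concentration–response up to 50 uM. DMSO baseline.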

Assay [10] deals with human Phosphodiesterase 4A1 (PDE4A1), PDE4A (gene 5141) (UniProt P27815). The assay can be described thus: NVS_ENZ_hPDE4A1: NovaScreen (NVS) Enzymatic Assay for human Phosphodiesterase 4A1 (PDE4A1) (AID 2283191). The procedure, abridged: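 Cell-free recombinant human PDE4A1 with fluorescent substrate; product separated by electrophoretic mobility shift, 1 h. Screened at 25 uM, then up to 50 uM in concentration-response; loss of signal fitted against DMSO.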

For assay [11], the target named is human Phosphodiesterase 5 (PDE5), PDE5A (gene 8654) (UniProt O76074). Put plainly: NVS_ENZ_hPDE5: NovaScreen (NVS) Enzymatic Assay for human Phosphodiesterase 5 (PDE5) (AID 2283194). Summed up:
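Recombinant human PDE5 with specific substrate, read 1 h after dosing by fluorescence with electrophoretic mobility-shift separation of substrate and product. Initial single-concentration duplicate screen at 25 uM, actives followed in concentration series; loss of activity versus DMSO.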

For assay [12], the target named is Tyrosine-protein phosphatase non-receptor type 14 (Homo sapiens) (UniProt Q15678). Put plainly: NVS_ENZ_hPTPN14: NovaScreen (NVS) Enzymatic Assay for human Protein Tyrosine Phosphatase Non-receptor Type 14 (PTPN14) (AID 2283206). Summed up: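 Cell-free recombinant human PTPN14 with fluorescent substrate, read 0.5 h after dosing by fluorescence and electrophoretic mobility shift separating substrate from product. Primary screen at 25 uM in duplicate; hits run to 50 uM maximum; loss of signal versus DMSO.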

Assay [13] has as its target human SRC Proto-Oncogene, Non-receptor Tyrosine Kinase (SRC), SRC (gene 6714) (UniProt P12931). Put plainly: NVS_ENZ_hSRC: NovaScreen (NVS) Enzymatic Assay for human SRC Proto-Oncogene, Non-receptor Tyrosine Kinase (SRC) (AID 2283223). Summed up:
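Cell-free kinase activity assay with fluorescent substrate, product separated by electrophoretic mobility shift, read 1 h after dosing. Duplicate single point at 25 uM, then concentration-response up to 50 uM; loss of signal versus DMSO.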

For assay [14], the system named is bovine Histamine 1 Receptor (H1), gene 281231. Put plainly: NVS_GPCR_bH1: NovaScreen (NVS) G Protein-Coupled Receptor Assay for bovine Histamine 1 Receptor (H1) (AID 2283246). The procedure, abridged: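 Radioligand displacement on bovine cerebellar membranes, 1 h after dosing, filter-based scintillation read-out; loss of signal vs DMSO. Duplicate single-concentration screen at 25 uM, then concentration-response up to 50 uM for hits.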

Assay [15] addresses rat Glutamate Metabotropic Receptor 5 (MGluR5), Grm5 (gene 24418) (UniProt P31424). Put plainly: NVS_GPCR_rmMGluR5: NovaScreen (NVS) G Protein-Coupled Receptor Assay for rat Glutamate Metabotropic Receptor 5 (MGluR5) (AID 2283307). The procedure, abridged: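 Rat whole-brain membrane preparation; filter-based radioligand binding read by scintillation counting, 1.5 h after dosing. Single-point screen at 25 uM in duplicate; hits over threshold (e.g. 30% inhibition) retested in concentration-response up to 50 uM; loss of signal vs DMSO.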

Assay [16] deals with rat Oxytocin Receptor (OXT), Oxtr (gene 25342) (UniProt P70536). Put plainly: NVS_GPCR_rOXT: NovaScreen (NVS) G Protein-Coupled Receptor Assay for rat Oxytocin Receptor (OXT) (AID 2283330). Summed up:
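Radioligand displacement on rat uterine membranes, 1 h incubation, filter-based scintillation counting. Chemicals were screened in duplicate at 25 uM, and those passing threshold were retested in concentration-response up to 50 uM. Loss of binding was fitted versus DMSO.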

Assay [17] deals with Norway rat Vesicular Monoamine Transporter (VMAT2), neurotransmitter transporter, Slc18a2 (gene 25549) (UniProt Q01827). The assay can be described thus: NVS_TR_rVMAT2: NovaScreen (NVS) Transporter Assay for Norway rat Vesicular Monoamine Transporter (VMAT2), neurotransmitter transporter (AID 2283376).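 Note: actives lower the bound radioligand signal below the DMSO level.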 The procedure, abridged:
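Rat forebrain tissue preparation used in a cell-free radioligand binding format; displacement read by filter-based scintillation counting 1 hour after dosing. Primary screen in duplicate at 25 uM, actives then run in concentration series; loss of signal versus DMSO baseline.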

Another assay concerns rat CYP2C6, gene 293989. Put plainly: NVS_ADME_rCYP2C6: NovaScreen (NVS) CYP450-related Enzyme Activity (ADME) Assay for rat CYP2C6 (AID 2283120). The procedure, abridged: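 Cell-free recombinant rat CYP2C6 with fluorogenic substrate, read by fluorescence 1 h after dosing; acetonitrile as negative control. Primary screen at 10 uM in duplicate, actives then in concentration-response up to 20 uM.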

Assay [18] is described as follows: UKN5_HCS_SBAD2_cell_viability: Viability Assessment in the University of Konstanz (UKN) Leist Lab Neurite Outgrowth Assay in human iPSC-derived immature Dorsal Root Ganglia Neurons (UKN5) (AID 2284056; active = hit-call score of the fitted dose curve at least 0.9, where 1 is the maximum; inactive = score below 0.9). The procedure, abridged:
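iPSC-derived immature peripheral neurons (SBAD2) seeded on Matrigel with CHIR99021, SU5402 and DAPT, dosed 1 h later for 24 h. Viability from Hoechst H-33342 and calcein-AM live staining, high-content imaging; bidirectional fit versus DMSO.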

The nature of assay [19]: UKN5_HCS_SBAD2_neurite_outgrowth: University of Konstanz (UKN) Leist Lab Neurite Outgrowth Assay in human iPSC-derived immature Dorsal Root Ganglia Neurons (UKN5) (AID 2284070; active = hit-call score of the fitted dose curve at least 0.9, where 1 is the maximum; inactive = score below 0.9). The conditions noted are these: actives raise or lower the signal. The procedure, abridged: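 SBAD2 iPSC-derived immature peripheral neurons on Matrigel, 100.000 cells/cm2, medium with CHIR99021 (1.5 uM), SU5402 (5 uM), DAPT (5 uM); compound added 1 h post-seeding for 24 h. Calcein-AM neurite area by high-content imaging; Hoechst H-33342 viability; bidirectional fit vs DMSO.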

The structures appear in SMILES notation. Results filed as inconclusive are left out. Activity calls are given as the source filed them. Rule for the calls, unless noted: active = hit-call score of the fitted dose curve at least 0.9, where 1 is the maximum; inconclusive = response in the unintended direction; inactive = score below 0.9.

Mitogen-activated protein kinase 3 (Homo sapiens), sequence (P27361 whole entry, looked up): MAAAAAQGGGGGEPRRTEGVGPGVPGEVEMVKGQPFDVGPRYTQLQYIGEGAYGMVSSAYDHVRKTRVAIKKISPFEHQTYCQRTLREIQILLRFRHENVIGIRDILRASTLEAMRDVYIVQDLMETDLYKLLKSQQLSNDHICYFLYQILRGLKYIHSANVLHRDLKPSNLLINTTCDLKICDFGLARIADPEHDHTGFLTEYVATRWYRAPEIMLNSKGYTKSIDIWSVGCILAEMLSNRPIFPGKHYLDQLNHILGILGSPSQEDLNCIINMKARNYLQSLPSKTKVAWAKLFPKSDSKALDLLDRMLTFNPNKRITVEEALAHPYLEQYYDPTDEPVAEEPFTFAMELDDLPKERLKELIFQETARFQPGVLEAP
rat Glutamate Metabotropic Receptor 5 (MGluR5), Grm5 (gene 24418), sequence (P31424 whole entry, looked up): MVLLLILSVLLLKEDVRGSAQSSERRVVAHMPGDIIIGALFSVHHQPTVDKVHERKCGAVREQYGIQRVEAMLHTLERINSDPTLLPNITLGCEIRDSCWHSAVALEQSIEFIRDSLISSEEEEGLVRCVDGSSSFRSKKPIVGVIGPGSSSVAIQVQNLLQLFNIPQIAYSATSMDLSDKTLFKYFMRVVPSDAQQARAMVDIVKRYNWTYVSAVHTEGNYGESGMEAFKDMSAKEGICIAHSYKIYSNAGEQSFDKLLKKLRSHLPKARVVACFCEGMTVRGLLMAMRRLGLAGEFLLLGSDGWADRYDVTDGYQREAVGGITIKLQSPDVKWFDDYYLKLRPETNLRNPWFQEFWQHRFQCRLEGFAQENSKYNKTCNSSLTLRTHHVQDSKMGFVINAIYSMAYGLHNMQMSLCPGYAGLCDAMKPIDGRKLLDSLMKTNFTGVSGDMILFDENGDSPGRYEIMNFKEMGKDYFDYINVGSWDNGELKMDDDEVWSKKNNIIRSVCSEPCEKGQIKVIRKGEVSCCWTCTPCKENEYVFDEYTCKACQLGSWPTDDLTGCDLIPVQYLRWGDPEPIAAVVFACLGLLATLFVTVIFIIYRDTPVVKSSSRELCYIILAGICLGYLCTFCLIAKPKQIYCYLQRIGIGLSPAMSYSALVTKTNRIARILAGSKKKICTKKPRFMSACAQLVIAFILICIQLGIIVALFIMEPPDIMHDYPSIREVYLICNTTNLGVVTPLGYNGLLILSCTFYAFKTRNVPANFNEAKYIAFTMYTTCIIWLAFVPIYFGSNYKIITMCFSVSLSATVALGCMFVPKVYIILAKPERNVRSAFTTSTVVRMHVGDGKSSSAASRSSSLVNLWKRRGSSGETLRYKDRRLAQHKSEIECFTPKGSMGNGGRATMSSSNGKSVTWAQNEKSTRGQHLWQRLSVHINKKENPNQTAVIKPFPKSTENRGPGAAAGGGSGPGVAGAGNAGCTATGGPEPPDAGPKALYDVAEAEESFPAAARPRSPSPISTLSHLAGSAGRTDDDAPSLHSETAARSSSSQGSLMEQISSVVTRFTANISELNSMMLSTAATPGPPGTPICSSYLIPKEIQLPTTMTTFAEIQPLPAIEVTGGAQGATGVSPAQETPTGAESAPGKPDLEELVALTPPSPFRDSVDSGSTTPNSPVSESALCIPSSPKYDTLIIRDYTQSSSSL
human MET Proto-Oncogene, Receptor Tyrosine Kinase (MET), MET (gene 4233), sequence (P08581 whole entry, looked up): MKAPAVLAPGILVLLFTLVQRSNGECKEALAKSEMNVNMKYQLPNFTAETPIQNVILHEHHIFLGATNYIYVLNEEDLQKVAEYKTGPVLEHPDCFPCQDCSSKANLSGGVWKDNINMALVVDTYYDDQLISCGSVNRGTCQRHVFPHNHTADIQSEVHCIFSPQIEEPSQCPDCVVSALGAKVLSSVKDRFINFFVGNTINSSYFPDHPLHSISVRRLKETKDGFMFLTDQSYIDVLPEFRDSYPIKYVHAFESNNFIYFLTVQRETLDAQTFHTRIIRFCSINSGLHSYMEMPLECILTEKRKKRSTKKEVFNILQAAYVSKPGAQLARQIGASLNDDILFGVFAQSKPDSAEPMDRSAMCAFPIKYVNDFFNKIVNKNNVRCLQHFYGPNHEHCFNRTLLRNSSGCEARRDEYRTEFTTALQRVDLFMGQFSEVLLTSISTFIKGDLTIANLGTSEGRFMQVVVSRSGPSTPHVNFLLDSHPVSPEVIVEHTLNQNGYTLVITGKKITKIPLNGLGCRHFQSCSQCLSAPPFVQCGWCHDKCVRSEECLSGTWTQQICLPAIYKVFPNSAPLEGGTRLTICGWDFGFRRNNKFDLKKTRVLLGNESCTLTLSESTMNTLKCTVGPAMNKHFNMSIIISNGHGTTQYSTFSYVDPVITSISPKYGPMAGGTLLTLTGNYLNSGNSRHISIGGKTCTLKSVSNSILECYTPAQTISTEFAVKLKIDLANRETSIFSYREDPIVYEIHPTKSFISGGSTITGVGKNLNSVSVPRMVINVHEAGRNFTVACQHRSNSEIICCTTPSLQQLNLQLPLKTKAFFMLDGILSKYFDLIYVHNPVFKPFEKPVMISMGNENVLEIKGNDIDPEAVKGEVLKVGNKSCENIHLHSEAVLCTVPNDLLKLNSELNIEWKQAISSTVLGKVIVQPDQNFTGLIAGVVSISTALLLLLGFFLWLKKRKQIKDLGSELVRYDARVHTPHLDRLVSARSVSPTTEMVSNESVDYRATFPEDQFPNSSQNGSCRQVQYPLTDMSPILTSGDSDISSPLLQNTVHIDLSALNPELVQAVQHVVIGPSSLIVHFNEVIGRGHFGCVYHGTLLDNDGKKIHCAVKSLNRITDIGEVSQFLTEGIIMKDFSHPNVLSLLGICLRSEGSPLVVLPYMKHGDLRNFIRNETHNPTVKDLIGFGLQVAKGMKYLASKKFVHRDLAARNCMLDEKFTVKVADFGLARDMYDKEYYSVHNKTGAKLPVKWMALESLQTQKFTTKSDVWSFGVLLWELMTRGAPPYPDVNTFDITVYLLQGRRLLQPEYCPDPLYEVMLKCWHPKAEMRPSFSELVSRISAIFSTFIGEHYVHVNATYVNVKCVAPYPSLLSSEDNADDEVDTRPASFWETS
human Ephrin type-A Receptor 2 (EphA2), EPHA2 (gene 1969), sequence (P29317 whole entry, looked up): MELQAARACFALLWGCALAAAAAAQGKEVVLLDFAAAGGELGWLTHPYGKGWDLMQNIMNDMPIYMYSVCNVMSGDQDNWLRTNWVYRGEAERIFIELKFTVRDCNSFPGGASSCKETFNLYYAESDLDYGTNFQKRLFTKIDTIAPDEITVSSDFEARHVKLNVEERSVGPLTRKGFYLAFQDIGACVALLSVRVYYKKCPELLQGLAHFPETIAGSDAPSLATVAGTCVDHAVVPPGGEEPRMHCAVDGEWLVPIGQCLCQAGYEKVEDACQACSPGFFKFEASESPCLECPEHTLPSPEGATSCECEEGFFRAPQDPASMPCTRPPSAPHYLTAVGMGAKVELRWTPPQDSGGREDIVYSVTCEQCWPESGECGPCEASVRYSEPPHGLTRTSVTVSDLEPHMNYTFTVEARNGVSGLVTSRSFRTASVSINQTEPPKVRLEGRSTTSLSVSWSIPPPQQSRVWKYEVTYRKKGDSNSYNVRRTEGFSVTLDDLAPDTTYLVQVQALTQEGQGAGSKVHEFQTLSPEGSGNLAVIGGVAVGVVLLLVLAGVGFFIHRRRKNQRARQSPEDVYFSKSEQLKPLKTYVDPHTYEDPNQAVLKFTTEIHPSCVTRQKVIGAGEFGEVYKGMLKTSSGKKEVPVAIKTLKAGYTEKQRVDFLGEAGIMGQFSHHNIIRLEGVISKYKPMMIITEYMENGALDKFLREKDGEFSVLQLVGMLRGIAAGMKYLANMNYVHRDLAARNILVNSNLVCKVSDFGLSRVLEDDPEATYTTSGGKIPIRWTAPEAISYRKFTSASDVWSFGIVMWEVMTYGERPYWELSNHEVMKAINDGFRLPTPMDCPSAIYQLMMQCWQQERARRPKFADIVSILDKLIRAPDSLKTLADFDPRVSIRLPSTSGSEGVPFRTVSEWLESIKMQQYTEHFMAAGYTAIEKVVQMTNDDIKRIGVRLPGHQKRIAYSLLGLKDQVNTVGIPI
rat Oxytocin Receptor (OXT), Oxtr (gene 25342), sequence (P70536 whole entry, looked up): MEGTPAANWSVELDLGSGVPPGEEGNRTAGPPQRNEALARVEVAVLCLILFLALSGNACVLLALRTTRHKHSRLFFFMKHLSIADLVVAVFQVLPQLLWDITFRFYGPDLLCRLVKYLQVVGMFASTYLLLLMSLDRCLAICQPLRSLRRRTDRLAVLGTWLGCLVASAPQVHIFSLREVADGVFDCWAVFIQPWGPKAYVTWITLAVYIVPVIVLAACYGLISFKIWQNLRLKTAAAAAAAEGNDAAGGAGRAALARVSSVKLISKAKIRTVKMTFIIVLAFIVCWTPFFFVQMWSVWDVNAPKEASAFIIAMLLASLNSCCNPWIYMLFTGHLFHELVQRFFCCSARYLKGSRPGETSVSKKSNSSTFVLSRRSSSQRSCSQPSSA
human SRC Proto-Oncogene, Non-receptor Tyrosine Kinase (SRC), SRC (gene 6714), sequence (P12931 whole entry, looked up): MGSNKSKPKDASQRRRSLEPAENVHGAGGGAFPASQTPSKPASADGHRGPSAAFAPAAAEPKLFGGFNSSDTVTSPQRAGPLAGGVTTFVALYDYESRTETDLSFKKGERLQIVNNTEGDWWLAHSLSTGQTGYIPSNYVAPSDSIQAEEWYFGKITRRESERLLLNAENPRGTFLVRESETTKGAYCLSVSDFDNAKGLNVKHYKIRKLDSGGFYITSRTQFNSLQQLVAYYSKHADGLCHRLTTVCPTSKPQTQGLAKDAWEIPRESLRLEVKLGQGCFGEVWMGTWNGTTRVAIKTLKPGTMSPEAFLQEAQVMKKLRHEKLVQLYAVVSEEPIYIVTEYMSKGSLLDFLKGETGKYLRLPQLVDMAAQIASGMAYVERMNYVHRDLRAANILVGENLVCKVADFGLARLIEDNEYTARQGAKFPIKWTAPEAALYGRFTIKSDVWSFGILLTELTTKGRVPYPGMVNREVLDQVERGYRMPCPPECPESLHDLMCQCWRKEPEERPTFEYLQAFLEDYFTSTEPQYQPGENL

`Cc1ccc(OP(=O)(Oc2ccc(C)cc2)Oc2ccc(C)cc2)cc1` (tested in a mixture with another compound): the concentration at half-maximal activity (AC50) in assay [1] was 58.4 µM (active).

For `O=C=Nc1ccccc1`, the AC50 in [2] is 9.8 µM (active).

Consider `N#CCCCCC#N`, for which the outcome in assay [3], in assay [4], in assay [5], in [6], in assay [7] and in assay [8] was inactive. Also, the result in assay [9], in assay [10], in [11], in assay [12], in assay [13] and in assay [14] was inactive. Besides, the call in [15], in assay [16] and in assay [17] was inactive.

`CC1(C)[C@H](C(=O)O[C@H](C#N)c2cccc(Oc3ccccc3)c2)[C@@H]1C=C(Br)Br`: the molecule was called inactive in the assay on rat CYP2C6, gene 293989. In addition, the half-maximal activity concentration (AC50) in assay [18] was 115 µM (active); in assay [19] it was 111 µM (active).
